Results on 14 molecules are retold here after PubChem BioAssay.

Active and inactive are the calls of the source.

The subject of assay [1] is PRMT1 (protein arginine N-methyltransferase 1). The assay can be described thus: PRMT1 binders on small-molecule microarrays, primary screen, biochemical, small-molecule microarray, 635 nm fluorescence (AID 1088).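 Note: binding of Prmt1 protein to compounds spotted on small-molecule microarray slides.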 Conditions: small-molecule microarray binding, higher = more signal.
Assay [2] can be described thus: yeast growth modulation, basal conditions, primary screen, YJM789 clinical isolate, OD600, 24 h (AID 1089).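 Note: growth of clinical yeast isolate S. cerevisiae YJM 789 seeded 1000 cells per well; test concentration not given here.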 The settings on record: S. cerevisiae YJM789 growth, higher = more signal, called active from +8 up or from −8 down.
Assay [3] can be described thus: fission yeast growth modulation, primary screen, strain 972, OD600, 24 h, no modulator (AID 1090).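 Note: basal condition with compound alone and no growth modifier present; test concentration not given here.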 Conditions: S. pombe 972 growth, higher = more signal, called active from +8 up or from −8 down.
Assay [4] can be described thus: S. cerevisiae growth modulation with rapamycin, primary screen, strain BY4716, OD600, 96 h (AID 1091). Note: test concentration not given here. Conditions: higher = more signal, called active from +8 up or from −8 down.
For assay [5], the target named is Torsin-1A-interacting protein 2 (Homo sapiens) (UniProt Q8NFQ8). The assay can be described thus: LULL1 binders on small-molecule microarray, primary screen, cell lysate, human LULL1 lysate, 635/667 nm fluorescence (AID 1092).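 Note: probe is lysate of COS7 cells overexpressing human LULL1; score merges per-feature 667 nm fluorescence with signal-to-noise.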 The settings on record: hLULL1 lysate binding, 635 nm fluorescence, higher = more signal.
Torsin-1A-interacting protein 2 (Homo sapiens), sequence (Q8NFQ8 whole entry, looked up): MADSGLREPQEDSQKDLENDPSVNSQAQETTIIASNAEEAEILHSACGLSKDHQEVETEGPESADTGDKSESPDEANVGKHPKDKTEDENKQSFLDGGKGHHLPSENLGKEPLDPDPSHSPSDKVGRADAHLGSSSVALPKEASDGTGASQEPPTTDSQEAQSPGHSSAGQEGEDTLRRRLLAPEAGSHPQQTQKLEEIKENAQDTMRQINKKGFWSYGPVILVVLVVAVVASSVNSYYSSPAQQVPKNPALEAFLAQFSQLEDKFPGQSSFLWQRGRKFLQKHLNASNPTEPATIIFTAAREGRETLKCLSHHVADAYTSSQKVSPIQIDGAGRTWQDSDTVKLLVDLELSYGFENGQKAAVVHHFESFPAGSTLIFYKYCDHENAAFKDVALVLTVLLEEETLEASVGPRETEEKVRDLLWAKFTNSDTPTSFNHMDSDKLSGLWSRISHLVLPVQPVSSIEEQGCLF
The nature of assay [6]: E. coli growth modulation, two-sided OD650, primary screen, E. coli filamentation project, strain DRC41, 24 h (AID 1093).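 Note: MC1000 strain lacking acrAB efflux and sulA so SOS filamentation is blocked; test concentration not given here.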 Conditions: OD650, 24 h, higher = more signal, called active from +8 up or from −8 down.
Assay [7] in a line: small-molecule microarray binders of probe aLefty2, primary screen, biochemical, biotinylated probe, 635/667 nm fluorescence (AID 1094).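 Note: score merges spot fluorescence near 667 nm with spot signal-to-noise ratio.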 Conditions: higher = more signal.
Assay [8] has as its system Noggin (protein binding on small-molecule microarray). The experiment in a line: Noggin binders on small-molecule microarray, primary screen, biochemical, 635/667 nm fluorescence (AID 1095).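 Note: score merges 667 nm feature fluorescence with signal to noise over triplicate slides.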 Conditions: 635 nm fluorescence, higher = more signal.
Assay [9] deals with Neurogenic locus notch homolog protein 3 (Homo sapiens) (UniProt Q9UM47). The assay can be described thus: NOTCH3 binders on small-molecule microarray, primary screen, biochemical, 635/667 nm fluorescence (AID 1096). The settings on record: NOTCH3 binding, 635 nm fluorescence, higher = more signal.
Neurogenic locus notch homolog protein 3 (Homo sapiens), sequence (Q9UM47 whole entry, looked up): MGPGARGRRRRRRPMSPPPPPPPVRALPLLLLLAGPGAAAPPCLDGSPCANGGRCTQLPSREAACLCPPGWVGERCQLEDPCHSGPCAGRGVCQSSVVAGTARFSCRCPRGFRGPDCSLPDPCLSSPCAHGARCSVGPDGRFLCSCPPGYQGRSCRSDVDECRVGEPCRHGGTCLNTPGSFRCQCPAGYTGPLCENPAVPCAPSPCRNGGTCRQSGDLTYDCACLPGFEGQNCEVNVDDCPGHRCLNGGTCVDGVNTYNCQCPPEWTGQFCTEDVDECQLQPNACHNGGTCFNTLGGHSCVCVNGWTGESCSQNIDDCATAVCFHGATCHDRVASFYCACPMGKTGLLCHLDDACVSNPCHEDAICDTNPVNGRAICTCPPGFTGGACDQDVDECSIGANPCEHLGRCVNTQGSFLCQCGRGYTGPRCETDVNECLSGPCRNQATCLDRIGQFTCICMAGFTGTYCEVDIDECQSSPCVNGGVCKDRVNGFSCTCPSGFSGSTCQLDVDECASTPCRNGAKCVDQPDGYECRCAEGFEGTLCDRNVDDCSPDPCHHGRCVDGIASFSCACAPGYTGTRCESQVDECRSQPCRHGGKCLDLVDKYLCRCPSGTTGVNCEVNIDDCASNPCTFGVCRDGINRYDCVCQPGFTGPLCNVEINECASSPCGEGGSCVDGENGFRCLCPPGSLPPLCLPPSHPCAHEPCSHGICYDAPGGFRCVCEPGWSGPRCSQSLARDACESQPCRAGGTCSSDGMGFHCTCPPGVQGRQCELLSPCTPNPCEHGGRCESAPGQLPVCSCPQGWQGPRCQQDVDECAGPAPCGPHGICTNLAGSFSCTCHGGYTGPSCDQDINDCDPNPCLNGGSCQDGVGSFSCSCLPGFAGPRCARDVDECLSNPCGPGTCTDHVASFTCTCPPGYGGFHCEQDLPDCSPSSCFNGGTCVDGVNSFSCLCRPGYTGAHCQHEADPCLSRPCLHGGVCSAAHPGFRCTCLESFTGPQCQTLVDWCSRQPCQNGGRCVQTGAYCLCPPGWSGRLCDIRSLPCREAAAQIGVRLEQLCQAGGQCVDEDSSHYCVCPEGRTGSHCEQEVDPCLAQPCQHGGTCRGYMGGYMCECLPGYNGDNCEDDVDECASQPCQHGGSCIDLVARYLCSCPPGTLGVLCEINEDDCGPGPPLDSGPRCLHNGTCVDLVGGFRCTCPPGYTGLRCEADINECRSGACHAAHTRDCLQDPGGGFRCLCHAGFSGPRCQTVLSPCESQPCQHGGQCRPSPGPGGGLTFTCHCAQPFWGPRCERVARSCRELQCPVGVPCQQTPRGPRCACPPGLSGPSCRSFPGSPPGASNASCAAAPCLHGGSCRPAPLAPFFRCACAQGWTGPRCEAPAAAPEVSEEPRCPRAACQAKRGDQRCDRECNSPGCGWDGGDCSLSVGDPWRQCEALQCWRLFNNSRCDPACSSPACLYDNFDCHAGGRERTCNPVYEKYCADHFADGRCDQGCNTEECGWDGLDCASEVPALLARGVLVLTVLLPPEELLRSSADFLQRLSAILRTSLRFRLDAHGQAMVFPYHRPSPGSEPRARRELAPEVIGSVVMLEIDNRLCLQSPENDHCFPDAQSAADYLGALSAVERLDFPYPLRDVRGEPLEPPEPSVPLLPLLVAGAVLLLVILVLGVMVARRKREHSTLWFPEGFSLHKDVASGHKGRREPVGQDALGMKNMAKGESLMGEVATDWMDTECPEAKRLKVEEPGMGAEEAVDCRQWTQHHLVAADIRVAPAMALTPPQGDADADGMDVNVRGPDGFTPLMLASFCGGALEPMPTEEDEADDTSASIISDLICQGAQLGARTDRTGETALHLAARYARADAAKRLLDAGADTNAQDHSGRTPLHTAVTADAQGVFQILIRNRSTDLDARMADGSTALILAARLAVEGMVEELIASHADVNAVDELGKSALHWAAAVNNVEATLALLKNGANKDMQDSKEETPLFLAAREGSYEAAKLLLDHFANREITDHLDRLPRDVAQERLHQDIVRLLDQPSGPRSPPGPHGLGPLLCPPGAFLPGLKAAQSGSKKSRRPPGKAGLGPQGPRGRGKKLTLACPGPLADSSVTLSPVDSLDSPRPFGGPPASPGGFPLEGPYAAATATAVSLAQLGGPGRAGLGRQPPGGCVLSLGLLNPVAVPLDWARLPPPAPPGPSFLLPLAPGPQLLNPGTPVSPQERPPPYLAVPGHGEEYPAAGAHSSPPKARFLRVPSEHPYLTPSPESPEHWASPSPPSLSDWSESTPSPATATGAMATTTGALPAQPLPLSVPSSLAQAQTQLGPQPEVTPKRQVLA
Assay [10] is described as follows: small-molecule microarray binders of probe aEGFR, primary screen, biochemical, biotinylated probe, 635/667 nm fluorescence (AID 1097).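 Note: probe is a biotinylated anti-EGFR antibody binding compounds printed on slides; score combines fluorescence near 667 nm and signal to noise of each spot.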 The settings on record: higher = more signal.

`C=CC[C@@]1(C(=O)NCCCOC)N=C(c2ccc(OCCCO)cc2)O[C@@H]1c1ccccc1CN=[N+]=[N-]`: the composite z-score in assay [1] came to 1.55; in assay [5] it was 2.35; in [7], 0.258; in [8], 1.01; in assay [9], 1.12; in assay [10] it was 0.0914. In addition, the z-score in assay [2] is -0.759 (inactive); in assay [3] it was -0.0094 (inactive); in [4], -0.966 (inactive); in assay [6] it was 1.1 (inactive).

Consider `C=CCNC(=O)[C@H]1[C@@H]2C(=O)O[C@@H](c3ccccc3)[C@@H](c3ccccc3)N2[C@@H](c2ccc(OCCO)cc2)[C@]12C(=O)N(C(=O)OCCOC)c1ccc(C#CCNC(N)=O)cc12`, for which the composite z-score in [1] is 1.55; in [5], 1.97; in [7], 0.247; in [8], 1.84; in [9], 1.11; in assay [10] it was 0.0173. The z-score was 1.91 (inactive) in [2], 0.996 (inactive) in assay [3], 4.55 (inactive) in assay [4] and -0.121 (inactive) in [6].

With `COc1ccc([Si](C)(C)[C@H]2[C@H](CC(=O)N(CCO)Cc3ccccc3)O[C@@]3(C(=O)N(Cc4cccc(N5CCCCC5=O)c4)c4ccccc43)[C@@H]2C)cc1`, the composite z-score in assay [1] was 1.45; in [5], 0.876; in assay [7] it was -0.0719; in assay [8], 0.659; in [9], 0.604; in [10], -0.045. For the same molecule, the z-score in assay [2] was -1.68 (inactive); in assay [3] it was -0.0671 (inactive); in assay [4] it was 2.14 (inactive); in [6], 1.27 (inactive).

Take `COc1cccc(C)c1NC(=O)O[C@H]1[C@H](OC(=O)Nc2ccccc2-c2ccccc2)[C@@H](OC(=O)Nc2ccccc2-c2ccccc2)[C@@H](OC)O[C@@H]1CO`: the composite z-score in assay [1] is 1.53; in assay [5], 3.54; in assay [7] it was 0.0426; in assay [8], 1.36; in assay [9], 0.542; in assay [10], 0.0059. The z-score in assay [2] is 3.84 (inactive); in assay [3], 2.59 (inactive); in [4], 3.5 (inactive); in assay [6] it was -0.692 (inactive).

With `C=CCOC(=O)[C@H]1[C@@H]2C(=O)O[C@@H](c3ccccc3)[C@@H](c3ccccc3)N2[C@@H](c2ccc(OCCOC(=O)[C@H]3C[C@H]4C(=O)NCC(=O)N4[C@H]3c3ccc(O)cc3)cc2)[C@]12C(=O)Nc1ccccc12`, the composite z-score in assay [1] came out at 1.48; in [5], 2.58; in [7] it was 0.0337; in assay [8] it was 1.22; in [9], 1.09; in assay [10], 0.0656. The z-score in assay [2] was 1.71 (inactive); in [3], 1.61 (inactive); in [4] it was 4.1 (inactive); in assay [6], -0.0665 (inactive).

`C=C(CCCC)/C(=C/C[C@@H](OC(C)=O)c1ccc(OCCO)cc1)c1cc(C(=O)OC)ccc1OC`: the composite z-score in [1] is 1.55; in assay [5], 2.27; in assay [7], 0.0677; in assay [8], 0.0148; in assay [9], 0.467; in [10], -0.0828. In addition, the z-score was -0.201 (inactive) in assay [2], -0.52 (inactive) in assay [3], -0.645 (inactive) in [4] and 0.0811 (inactive) in assay [6].

`CC1(C)OB(/C=C\CC(OC(=O)c2ccncc2)c2ccccc2)OC1(C)C` (stereo not given): the composite z-score in assay [1] is -0.477; in assay [5], 0.962; in assay [7], 1.22; in assay [8], -1.92; in assay [9], -1.73; in assay [10], -0.244. In addition, the z-score in assay [2] is -1.7 (inactive); in [3], -1.3 (inactive); in [4], 1.99 (inactive); in [6], 1.04 (inactive).

With `[N-]=[N+]=NCc1ccccc1[C@H]1OC(c2ccc(OCCCO)cc2)=N[C@@]1(Cc1ccccc1N=[N+]=[N-])C(=O)O`, the composite z-score stood at 1.57 in assay [1]; 2.78 in [5]; 0.359 in [7]; 0.145 in assay [8]; 1.06 in assay [9]; 0.0783 in [10]. Besides, the z-score in assay [2] was -0.467 (inactive); in assay [3], -4.46 (inactive); in [4] it was -1.66 (inactive); in assay [6], -0.0765 (inactive).

Regarding `CC[C@@H](O[Si](C#C[Si](C(C)C)(C(C)C)C(C)C)(C(C)C)C(C)C)c1cn([C@H](CO)Cc2ccccc2)nn1`, the composite z-score in assay [1] is 1.34; in assay [5], 1.51; in assay [7], -0.232; in [8], 0.715; in [9], 0.907; in [10] it was -0.0584. In addition, the z-score in assay [2] was 1.57 (inactive); in assay [3], 1.22 (inactive); in assay [4] it was 0.532 (inactive); in [6], 0.598 (inactive).

Regarding `C=C(C)C1CN([C@H](CO)c2ccccc2)C(=O)/C1=C\c1ccccc1` (stereo not given in full), the composite z-score in assay [1] was 0.464; in assay [5], -0.302; in assay [7] it was -0.0931; in assay [8], 0.467; in assay [9], 0.0584; in assay [10], -0.167. The z-score in [2] is -0.334 (inactive); in assay [3], -3.2 (inactive); in [4], -0.481 (inactive); in assay [6] it was 1.82 (inactive).

As to `[N-]=[N+]=Nc1ccccc1C[C@@]1(C(=O)NCc2ccccc2)N=C(c2ccc(OCCCO)cc2)O[C@@H]1c1ccccc1`, the composite z-score amounted to 1.54 in assay [1]; 3.02 in assay [5]; 0.271 in [7]; 0.922 in assay [8]; 1.03 in assay [9]; 0.1 in assay [10]. Also, the z-score in [2] is -1.27 (inactive); in [3] it was 0.326 (inactive); in [4], 5.57 (inactive); in assay [6], 0.594 (inactive).

Regarding `O=C1NC(=O)C2C1C=CC(C(O)C(O)CO)N2Nc1ccccn1` (stereo not given), the composite z-score is 0.635 in assay [1]; 0.541 in assay [5]; -0.343 in [7]; 0.349 in assay [8]; 0.32 in assay [9]; 0.0713 in [10]. The z-score in [2] is -0.517 (inactive); in [3] it was 0.294 (inactive); in assay [4], -0.73 (inactive); in [6], -1.02 (inactive).

As for `C=CCN1C(=O)[C@]2(O[C@H](CCO)[C@@H]([Si](C)(C)c3ccc(OC)cc3)[C@@H]2C)c2cc(N3C(=O)c4ccccc4Oc4ccccc43)ccc21`, the composite z-score is 1.41 in assay [1]; 2.13 in assay [5]; -0.0658 in [7]; 0.458 in [8]; 0.803 in [9]; -0.115 in assay [10]. In addition, the z-score was 0.922 (inactive) in [2], 0.729 (inactive) in assay [3], 35.6 (active) in assay [4] and 0.77 (inactive) in assay [6].

With `C[C@H]1C2[C@H](Cc3ccccc3)NC(=O)[C@]23C(=O)N[C@@H](Cc2ccccc2)C(=O)N2CCC[C@H]2C(=O)NC/C=C/CC/C=C/C3[C@@H]2O[C@]12C` (stereo not given in full), the composite z-score is 1.05 in assay [1]; 1.7 in assay [5]; -0.0666 in [7]; 0.79 in assay [8]; 0.977 in assay [9]; -0.135 in [10]. Moreover, the z-score is -0.501 (inactive) in [2], -0.36 (inactive) in [3], -0.441 (inactive) in assay [4] and -0.269 (inactive) in [6].
